# In PubChem BioAssay:
# The source made the active and inactive calls.
# Tests used:
# [1] = test system: Plasmodium falciparum Sir2 (PF13_0152, Sir2A); assay: pfSir2 binders on small-molecule microarrays, primary screen, biochemical, small-molecule microarray, 635 nm fluorescence (AID 1098); details: small-molecule microarray binding, fluorescence 635 nm; higher = more signal;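 note: score merges spot fluorescence intensity with its signal-to-noise ratio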
# [2] = small-molecule microarray binders of probe aDKK1, primary screen, biochemical, biotinylated probe, 635/667 nm fluorescence (AID 1099); details: higher = more signal;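 note: score merges 667nm spot fluorescence with signal to noise across triplicate slides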
# [3] = small-molecule microarray binders of probe aCHRDL2, primary screen, biochemical, biotinylated probe, 635/667 nm fluorescence (AID 1100); details: higher = more signal
# [4] = splicing luciferase reporter signal modulators, primary screen, spliceosome inhibition project, cell-based, HEK293, splice +/- reporter (AID 1101); details: luminescence, 24 h, higher = more signal, called active from +8 up or from −8 down;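 note: HEK293 cells carrying a splicing-competent luciferase reporter gene; test concentration not given here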
# [5] = biological target: Fibroblast growth factor 10 (Homo sapiens) (UniProt O15520); assay: FGF10 binders on small-molecule microarrays, primary screen, biochemical, small-molecule microarray, 635 nm fluorescence (AID 1102); details: FGF10 binding, fluorescence 635 nm, higher = more signal
# [6] = test system: glycogen synthase kinase-3 (GSK3A per assay name; protocol says GSK3B); assay: GSK3 binders on small-molecule microarrays, primary screen, biochemical, small-molecule microarray, 635 nm fluorescence, GSK3A (AID 1103); details: small-molecule microarray binding, fluorescence 635 nm; higher = more signal; note: the record names both GSK3A and GSK3B
# [7] = biological target: Epidermal growth factor receptor (Homo sapiens) (UniProt P00533); assay: EGFR binders on small-molecule microarrays, primary screen, biochemical, small-molecule microarray, 635 nm fluorescence (AID 1104); details: EGFR binding, higher = more signal;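 note: score merges 667 nm emission intensity with spot signal to noise over triplicate slides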
# [8] = biological target: Follistatin-related protein 3 (Homo sapiens) (UniProt O95633); assay: FSTL3 binders on small-molecule microarrays, primary screen, biochemical, small-molecule microarray, 635 nm fluorescence (AID 1105); details: FSTL3 binding, higher = more signal;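 note: score merges emission near 667 nm and signal to noise per printed spot across three slides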
# [9] = biological target: Dickkopf-related protein 1 (Homo sapiens) (UniProt O94907); assay: DKK1 binders on small-molecule microarrays, primary screen, biochemical, small-molecule microarray, 635 nm fluorescence scan (AID 1106); details: DKK1 binding, higher = more signal;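 note: score merges emission near 667 nm with signal to noise over three replicate slides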
# [10] = test system: Inhibin beta A chain (activin A); assay: INHBA (activin A) binders on microarrays, primary screen, biochemical, small-molecule microarray, 635 nm fluorescence scan (AID 1107); details: small-molecule microarray binding, higher = more signal;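 note: mouse activin A protein probed at 4.33 µg/mL on printed slides; score merges bound-protein fluorescence near 667 nm with spot signal-to-noise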
# [11] = test system: Human papillomavirus type 1a protein E7 (residues 44-93); assay: HPV1a E7 fragment binders on microarrays, primary screen, biochemical, small-molecule microarray, residues 44-93, 635 nm fluorescence (AID 1108); details: small-molecule microarray binding, fluorescence 635 nm; higher = more signal;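 note: E7 fragment applied at 1 µg/mL in TBST for 1 h at 4 C; score combines spot fluorescence with its signal to noise ratio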
# [12] = modulators of HCV replicon luciferase signal, primary screen, HCV replication inhibitor project, Huh7 cells, luciferase reporter (AID 1109); details: 48 h, higher = more signal;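 note: huh7 hepatoma cells harbouring a luciferase neomycin HCV replicon reporter; luciferase luminescence as measure of HCV replicon replication; test concentration not given here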
# [13] = biological target: Left-right determination factor 2 (Homo sapiens) (UniProt O00292); assay: LEFTY2 binders on small-molecule microarrays, primary screen, biochemical, small-molecule microarray, 635 nm fluorescence scan (AID 1110); details: LEFTY2 binding, higher = more signal
# [14] = biological target: Calmodulin-1 (Homo sapiens) (UniProt P0DP23); assay: CALM1 binders on microarrays, EGTA buffer, profiling panel, biochemical, small-molecule microarray, Cy5-labelled CALM1 (AID 1111); details: Cy5-CALM1 binding fluorescence, higher = more signal;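 note: labelled calmodulin applied in Tris saline Tween buffer holding calcium plus EGTA and DTT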
# [15] = biological target: Calmodulin-1 (Homo sapiens) (UniProt P0DP23); assay: calcium-bound CALM1 binders on microarrays, profiling panel, artefact control for SMM control-protein annotation, biochemical, small-molecule microarray, Cy5-labelled CALM1, plus calcium (AID 1112); details: Cy5-CALM1 binding fluorescence, higher = more signal;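 note: score merges spot fluorescence with signal to noise from triplicate slides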
# [16] = small-molecule microarray binders of probe aWnt5a, primary screen, biochemical, biotinylated probe, 635/667 nm fluorescence (AID 1113); details: higher = more signal;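 note: score merges 667 nm fluorescence intensity with signal-to-noise per printed feature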
# [17] = small-molecule microarray binders of probe aShh, primary screen, biochemical, biotinylated probe, 635/667 nm fluorescence (AID 1114); details: higher = more signal;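 note: probe is biotin-labelled aShh protein from a stem cell growth factor screen; measures binding of labelled protein to compounds printed on the slide; score merges feature fluorescence at 667 nm with signal-to-noise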
# [18] = small-molecule microarray binders of probe aNog, primary screen, biochemical, biotinylated probe, 635/667 nm fluorescence (AID 1115); details: higher = more signal;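 note: probe is biotinylated aNog protein used at 0.15 µg/mL for 1 h at 4 C; z-score combines 667 nm fluorescence of each spot with its signal to noise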
# [19] = biological target: Torsin-1A-interacting protein 1 (Homo sapiens) (UniProt Q5JTV8); assay: LAP1 binders from COS7 cell lysate, primary screen, small-molecule microarray, 635/667 nm fluorescence (AID 1116); details: COS7-hLAP1 lysate binding, 635 nm fluorescence, higher = more signal
# [20] = biological target: Alpha-bungarotoxin (Bungarus multicinctus) (UniProt P60615); assay: alpha-bungarotoxin binders on microarray, profiling panel, artefact control for SMM control protein annotation, biochemical, small-molecule microarray, Alexa647 label, 635/667 nm fluorescence (AID 1117); details: alpha-BTX-A647 binding fluorescence, higher = more signal
# Chain of Alpha-bungarotoxin (Bungarus multicinctus) (P60615 whole entry, looked up): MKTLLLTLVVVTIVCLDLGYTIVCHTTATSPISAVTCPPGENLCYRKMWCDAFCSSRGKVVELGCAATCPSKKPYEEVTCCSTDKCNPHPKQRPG
# Chain of Epidermal growth factor receptor (Homo sapiens) (P00533 whole entry, looked up): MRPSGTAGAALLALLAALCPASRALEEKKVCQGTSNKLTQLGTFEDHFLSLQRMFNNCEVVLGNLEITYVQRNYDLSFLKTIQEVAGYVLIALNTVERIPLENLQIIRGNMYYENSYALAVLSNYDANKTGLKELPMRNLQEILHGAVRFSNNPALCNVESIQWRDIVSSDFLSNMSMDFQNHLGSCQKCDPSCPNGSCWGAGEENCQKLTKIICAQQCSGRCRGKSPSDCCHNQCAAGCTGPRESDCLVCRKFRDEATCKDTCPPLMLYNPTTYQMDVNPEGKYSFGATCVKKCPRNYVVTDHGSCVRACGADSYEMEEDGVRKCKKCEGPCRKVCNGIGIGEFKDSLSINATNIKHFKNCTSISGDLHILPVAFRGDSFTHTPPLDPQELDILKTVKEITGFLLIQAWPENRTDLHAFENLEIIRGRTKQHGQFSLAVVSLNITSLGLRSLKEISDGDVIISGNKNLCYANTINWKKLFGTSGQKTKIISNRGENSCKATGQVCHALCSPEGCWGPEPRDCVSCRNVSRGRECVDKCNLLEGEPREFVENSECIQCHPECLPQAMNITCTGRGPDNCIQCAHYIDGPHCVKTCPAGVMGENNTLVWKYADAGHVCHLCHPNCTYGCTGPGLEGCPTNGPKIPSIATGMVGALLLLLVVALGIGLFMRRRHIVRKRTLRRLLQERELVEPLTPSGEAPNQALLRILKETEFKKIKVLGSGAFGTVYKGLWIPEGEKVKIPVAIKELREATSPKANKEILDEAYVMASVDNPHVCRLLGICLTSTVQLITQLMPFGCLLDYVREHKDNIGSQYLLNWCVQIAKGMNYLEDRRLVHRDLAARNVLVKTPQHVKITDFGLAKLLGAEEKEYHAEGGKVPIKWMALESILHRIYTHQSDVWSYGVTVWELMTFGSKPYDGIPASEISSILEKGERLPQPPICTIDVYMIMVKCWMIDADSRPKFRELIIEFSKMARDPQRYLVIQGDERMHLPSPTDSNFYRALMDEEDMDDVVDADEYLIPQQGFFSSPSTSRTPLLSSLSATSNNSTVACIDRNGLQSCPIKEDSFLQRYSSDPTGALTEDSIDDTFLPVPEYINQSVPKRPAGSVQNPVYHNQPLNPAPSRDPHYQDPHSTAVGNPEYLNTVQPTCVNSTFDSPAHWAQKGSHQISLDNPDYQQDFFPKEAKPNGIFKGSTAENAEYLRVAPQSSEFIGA
# Chain of Fibroblast growth factor 10 (Homo sapiens) (O15520 whole entry, looked up): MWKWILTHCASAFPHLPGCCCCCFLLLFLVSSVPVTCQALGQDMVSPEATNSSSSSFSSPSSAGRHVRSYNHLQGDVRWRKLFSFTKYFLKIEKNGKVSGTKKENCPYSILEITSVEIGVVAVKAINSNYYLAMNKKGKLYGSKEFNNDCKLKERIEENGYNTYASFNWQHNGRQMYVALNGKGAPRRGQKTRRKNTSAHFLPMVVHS
# Chain of Left-right determination factor 2 (Homo sapiens) (O00292 whole entry, looked up): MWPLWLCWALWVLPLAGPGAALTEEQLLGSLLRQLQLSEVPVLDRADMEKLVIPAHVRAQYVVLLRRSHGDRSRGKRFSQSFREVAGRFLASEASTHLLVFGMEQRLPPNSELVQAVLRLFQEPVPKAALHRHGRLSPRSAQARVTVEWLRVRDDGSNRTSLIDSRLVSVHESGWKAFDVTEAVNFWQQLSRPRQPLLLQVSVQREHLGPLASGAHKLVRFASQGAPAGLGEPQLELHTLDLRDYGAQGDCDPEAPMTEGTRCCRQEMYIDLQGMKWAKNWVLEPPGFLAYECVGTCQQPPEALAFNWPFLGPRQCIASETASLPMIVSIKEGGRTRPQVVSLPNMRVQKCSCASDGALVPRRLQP
# Chain of Torsin-1A-interacting protein 1 (Homo sapiens) (Q5JTV8 whole entry, looked up): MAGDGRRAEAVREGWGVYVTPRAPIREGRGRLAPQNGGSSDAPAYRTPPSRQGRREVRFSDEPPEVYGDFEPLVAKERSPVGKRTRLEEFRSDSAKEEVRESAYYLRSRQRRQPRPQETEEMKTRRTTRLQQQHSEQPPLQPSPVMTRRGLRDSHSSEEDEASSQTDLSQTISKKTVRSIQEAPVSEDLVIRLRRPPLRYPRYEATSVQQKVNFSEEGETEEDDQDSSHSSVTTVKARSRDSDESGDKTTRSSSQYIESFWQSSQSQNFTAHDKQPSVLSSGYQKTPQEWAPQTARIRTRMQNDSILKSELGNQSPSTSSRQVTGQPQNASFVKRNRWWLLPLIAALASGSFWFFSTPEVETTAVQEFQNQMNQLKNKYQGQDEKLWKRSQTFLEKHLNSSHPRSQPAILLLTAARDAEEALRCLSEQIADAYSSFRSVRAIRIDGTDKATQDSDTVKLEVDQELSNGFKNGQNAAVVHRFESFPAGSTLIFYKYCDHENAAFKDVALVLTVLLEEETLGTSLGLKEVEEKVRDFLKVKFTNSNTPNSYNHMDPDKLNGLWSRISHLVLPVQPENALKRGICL
# Chain of Dickkopf-related protein 1 (Homo sapiens) (O94907 whole entry, looked up): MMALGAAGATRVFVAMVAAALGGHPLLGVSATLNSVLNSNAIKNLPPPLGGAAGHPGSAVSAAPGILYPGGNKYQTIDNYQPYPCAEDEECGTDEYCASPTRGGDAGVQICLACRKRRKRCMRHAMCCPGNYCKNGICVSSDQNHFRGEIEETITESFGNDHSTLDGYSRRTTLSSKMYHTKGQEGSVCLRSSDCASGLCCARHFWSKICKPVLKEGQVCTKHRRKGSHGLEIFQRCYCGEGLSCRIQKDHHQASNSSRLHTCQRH
# Chain of Follistatin-related protein 3 (Homo sapiens) (O95633 whole entry, looked up): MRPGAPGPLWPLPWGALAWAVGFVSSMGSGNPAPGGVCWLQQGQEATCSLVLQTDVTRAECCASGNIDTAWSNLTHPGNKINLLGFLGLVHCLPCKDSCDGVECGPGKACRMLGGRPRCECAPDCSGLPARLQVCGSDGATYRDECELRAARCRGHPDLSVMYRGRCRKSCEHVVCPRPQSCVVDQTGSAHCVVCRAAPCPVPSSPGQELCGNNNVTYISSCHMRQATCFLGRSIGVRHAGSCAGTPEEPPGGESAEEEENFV
SMILES,composite z-score [1],composite z-score [2],composite z-score [3],z-score [4],composite z-score [5],composite z-score [6],composite z-score [7],composite z-score [8],composite z-score [9],composite z-score [10],composite z-score [11],z-score [12],composite z-score [13],composite z-score [14],composite z-score [15],composite z-score [16],composite z-score [17],composite z-score [18],composite z-score [19],composite z-score [20]
COCCOC(=O)N1C(=O)[C@@]2(c3cc(C#CCCO)ccc31)[C@H](C(=O)N1CCN(c3ncccn3)CC1)[C@H]1C(=O)O[C@H](c3ccccc3)[C@H](c3ccccc3)N1[C@@H]2c1ccc(O)cc1,1.3,-0.499,-0.345,0.894 (inactive),1.16,1.01,0.368,0.698,-0.0017,-0.242,0.228,-1.65,0.0272,-0.444,-0.559,-0.0179,0.0074,1.01,0.894,1.85
O=C1O[C@@H](c2ccccc2)[C@@H](c2ccccc2)N2[C@@H](c3ccc(O)cc3)[C@]3(C(=O)Nc4ccc(C#CC5=CCCCC5)cc43)[C@@H](C(=O)N3CCCCCCC3)[C@H]12,1.6,1.53,1.25,-1.28 (inactive),0.66,1.29,0.623,1.35,0.485,1.79,1.38,-1.46,0.455,1.61,0.485,0.654,2.04,2.52,3.16,2.25
CC(c1ccccc1)C(O)C1C=CC2C(=O)N(c3ccccc3)C(=O)C2N1Nc1ccc(C#N)cc1 (stereo not given),1.27,0.0897,0.582,-0.44 (inactive),0.975,1.32,0.702,1.48,-0.163,0.251,1.41,-0.354,0.8,1.52,0.253,0.216,0.156,1.45,1.8,1.39
CCCCC=C[C@@H](NC(=O)c1ccc(C(F)(F)F)cc1)c1ccccc1,-0.101,0.256,0.905,-4.33 (inactive),-1.13,-1.03,-1.28,-1.01,-1.37,1.37,-0.297,-0.887,-0.636,-0.0968,0.382,-0.134,0.0022,0.278,-0.946,-1.07
COCCOC(=O)N1C(=O)[C@@]2(c3ccccc31)[C@H](c1ccc(OCCO)cc1)N1[C@H](c3ccccc3)[C@H](c3ccccc3)OC(=O)[C@H]1[C@@H]2C(=O)N1CCN(c2ncccn2)CC1,1.22,0.639,0.539,-0.483 (inactive),1.42,1.34,0.791,1.44,1.09,0.943,1.41,-1.47,1.06,1.51,0.039,-0.001,-0.043,0.998,1.5,1.26
CO[C@H]1O[C@H](CO)[C@@H](OC(=O)Nc2ccc(C(F)(F)F)cc2)[C@H](OC(=O)Nc2ccccc2-c2ccccc2)[C@H]1OC(=O)Nc1ccccc1-c1ccccc1,1.29,0.13,0.411,-1.03 (inactive),1.52,1.35,0.223,1.15,0.162,0.436,1.47,-3.83,0.24,1.59,-0.135,-0.0445,0.0121,-0.136,0.731,1.36
COC(=O)C1=CC(CCCO)=CC(c2ccc(CN3CCCC3)cc2)N(Cc2sc3ccccc3c2Cl)C=C1C(=O)OC (stereo not given),1.81,0.81,1.05,-0.855 (inactive),1.37,1.32,0.526,0.708,0.227,0.375,1.34,-0.574,1.17,2.96,1.22,0.0625,0.661,2.08,3.75,3.77
CC(C)C(=C=CC[C@@H](O)c1cccc(OCCO)c1)CCO,0.725,0.0614,0.111,-0.87 (inactive),1.51,-0.615,-0.554,0.457,0.137,0.677,0.217,0.13,0.0381,-0.203,-0.136,-0.154,-0.229,-0.273,0.393,-0.529
CC(C)C[C@H]1NC(=O)[C@@H](C)NC(=O)[C@@]23C(=O)N[C@@H](Cc4ccccc4)C2[C@H](C)[C@@]2(C)O[C@H]2C3/C=C/C/C=C\CNC1=O (stereo not given in full),1.13,-0.334,-0.585,-0.0326 (inactive),0.509,-0.164,0.634,0.638,0.389,1.29,1.29,-1.61,0.137,-0.596,-1.09,-0.175,-0.223,-0.205,-0.0872,-0.133
CN(C)CCCC[C@@H]1NC(=O)[C@@H]2C[C@H](C(=O)NCCCCCCNC(=O)CS)[C@H](c3cccc(OCCO)c3)N2C1=O,1.59,0.0307,0.358,-0.162 (inactive),0.419,0.842,-0.247,-0.0613,0.735,-0.0529,-0.275,-0.149,0.0929,-0.172,-0.221,-0.0478,-0.209,-0.103,0.947,0.0727
CN(C)CCCCNC(=O)[C@H]1C[C@H]2C(=O)N[C@@H](Cc3ccccc3)C(=O)N2[C@H]1c1cccc(OCCO)c1,1.2,-0.336,0.336,-1.9 (inactive),-0.407,-1.51,0.0459,0.198,0.574,-0.272,-1.49,-0.251,0.0071,-0.545,0.0005,-0.217,0.251,-0.338,0.0886,0.336
COC(=O)[C@@]1(Cc2ccc(F)cc2)[C@H]2c3cc(C(=O)N(C)C)n(CCn4cc([N+](=O)[O-])nc4C)c3C[C@H]2CN1C(=O)c1ccccc1,0.445,0.539,0.648,1.11 (inactive),-0.279,0.0339,-0.0789,-0.445,-0.145,0.894,0.81,-0.112,-0.831,0.892,0.378,-0.003,0.631,1.08,1.49,0.0533
C[C@H]1NC(=O)C([C@@H](C)OCc2ccccc2)NC(=O)[C@@]23C(=O)N[C@@H](Cc4ccccc4)C2[C@H](C)[C@@]2(C)O[C@H]2C3/C=C/C/C=C\CNC1=O (stereo not given in full),0.0032,-0.333,-0.603,0.219 (inactive),0.699,-0.3,0.281,0.511,0.722,1.43,-0.037,-1.52,0.39,-0.553,-0.854,-0.213,-0.0553,-0.0602,-0.0194,0.21
O=C1OCCC/C=C\[C@H]2OC34C=CCN(Cc5ccccc5)C(=O)[C@H]3N(CCCCCO)C(=O)[C@@H]4C12 (stereo not given in full),1.21,-0.312,0.312,-0.0325 (inactive),-0.744,-0.823,-1.1,-0.808,-0.663,0.933,-0.486,-1.06,-0.296,-1,-0.775,-0.169,0.0121,0.0847,2.22,-1.57
COCC(=C=CC[C@@H](O)c1cccc(OCCO)c1)C[C@@H](O)COCc1ccccc1,0.264,0.613,0.67,-0.51 (inactive),1.4,1.19,-0.623,0.416,-0.267,0.717,0.276,-0.81,-0.0586,1.8,1.35,0.284,0.0633,-0.215,3.66,0.116
CN1C(=O)[C@]2(CCC(=O)OC(C)(C)C)N=C(c3ccc(OCCCO)cc3)O[C@@H]2c2ccccc21,1.14,-0.0732,0.651,-0.432 (inactive),1.38,1.29,-0.0099,0.659,0.297,0.643,1.45,-2.88,-0.0515,0.147,-0.0006,0.0279,0.275,0.346,0.973,1.14
